Compound activity as filed in PubChem BioAssay.
Shown are actives, neighbours in structure and some others; about 19% of the full set was active somewhere.
HT1080 IDH1KD tx – HT-1080 IDH1 knockdown cell toxicity (counter line) | HT-1080 IDH1 knockdown viability, ATP luminescence, 48 h | Potency, µM (series often up to 46.1 µM), for the others: top-dose activity, negative = toxicity, actives largely listed as cytotoxic | 2% of 360,000 active | AID 686971;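 note: potency is the fitted concentration of half-maximal effect; 0% = DMSO wells and -100% = cell-free medium wells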
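Assay cells: HT-1080 with IDH1 knockdown, 750 per well, RPMI/5% FBS. Exposure: 48 h at 37 °C following 2 h pre-incubation. Read: CellTiter-Glo luminescence; fitted concentration-response, curve class assigned.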
HT1080NT lethal – kills 2HG-producing HT-1080-NT fibrosarcoma cells; HT-1080-NT fibrosarcoma viability, CellTiter-Glo ATP luminescence, 48 h; Potency, µM (highest dose often 46.1 µM), for the others: at the top dose activity, negative = less viability, hits mostly cytotoxic; 1.6% of 360,000 active; AID 686970;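 note: NT is the 2HG producing partner of a matched IDH1 knockdown line; potency is the fitted concentration of half-maximal effect; 0% = DMSO-treated cells and -100% = media-only wells without cells; nearly all actives have a fitted effect of over 55% in size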
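HT-1080-NT fibrosarcoma cells (2HG-overproducing), 750 cells/well in RPMI with 5% FBS, dosed after 2 h and incubated 48 h at 37C. CellTiter-Glo luminescence normalized to DMSO and no-cell wells; concentration-response curves fitted and classed.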
IL-1B inflam inh – inflammasome signaling inhibition, IL-1 beta readout. THP-1 LPS/ATP IL-1B secretion, AlphaLISA, 16 h; hits give low values. activity change, % at 57.5 µM. 4.7% of 360,000 active. AID 743279; in the data active = activity change below about -50%; inconclusive = mostly about -30% to -49%
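THP-1 cells pretreated 1 hr with compounds (up to 57.5 uM final), then stimulated with LPS (250 ng/mL final) plus ATP (1.25 mM final); secreted IL-1B measured by AlphaLISA after 16 hr, decreased signal indicating inhibition.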
DT40 TDP1 CPT – growth inhibition of DT40 Tdp1-/-;hTDP1 cells with camptothecin (screen for TDP1 inhibitors) | Potency, µM (titrated, usually from 46.2 µM), without a hit: top-dose activity change, negative = growth inhibition, hits mostly inhibitors | 12% of 420,000 active | chicken DT40 Tdp1-/-;hTDP1 cells + 20 nM CPT, ATP luminescence, 48 h | AID 686979; note: potency is the fitted concentration of half-maximal effect; nearly all actives have a fitted effect of over 55% in size
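Chicken DT40 Tdp1-/- cells complemented with human TDP1, 400 cells/well, exposed to compounds plus 20 nM camptothecin for at least 48 h at 37 C; viability read as ATP content by CellTiter-Glo luminescence.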
ELG1 DNA repair – inhibitors of ELG1-dependent DNA repair in HEK293T cells; 2.3% of 330,000 active; HEK293T ELG1-luciferase reporter, luminescence, 16 h; DNA damage induced by 5-fluorouridine; AID 504467; Potency, µM (titrated, usually from 46.1 µM), inactives show at the top dose activity change, negative = inhibition, most hits filed as inhibitors; note: potency is the fitted concentration of half-maximal effect; nearly all actives have a fitted effect of over 55% in size
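Cells (2,000 per well) received 5-fluorouridine plus test compound or DMSO and were incubated 16 hr at 37 °C, 5% CO2. Luciferase activity was read by luminescence 30 min after ONE-Glo addition; signal suppression marked inhibition of damage-induced ELG1 function.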
TDP1 cell noCPT – qHTS for Inhibitors of human tyrosyl-DNA phosphodiesterase 1 (TDP1): qHTS in cells in absence of CPT | 15% of 420,000 active | Potency, µM (titrated, usually from 46.2 µM), for the others: at the top dose activity change, negative = growth inhibition, actives largely listed as inhibitors | AID 686978, 2013 | DT40 Tdp1-/- hTDP1 cells, no CPT, ATP luminescence, 48 h; note: potency is the fitted concentration of half-maximal effect; nearly all actives have a fitted effect of over 55% in size
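Camptothecin absent (DMSO only). Human TDP1-complemented DT40 knockout cells, 400 cells/well, 37 °C for minimum 48 hr; ATP measured via CellTiter-Glo, 30 min dark incubation, luminescence.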
* hit, by the source's call; ? = inconclusive; nt = no result given; [ ] = dose if it differs, or a comment. Unless noted, calls come from the whole dose curve; as a rule, active = well fitted curve in the direction sought with a large enough effect; inconclusive = small, poorly fitted or top-dose-only effect, or another doubt; inactive = no such curve, though single readings can be large; an effect the other way counts as inactive or inconclusive. Unless noted, % is set by controls: 0 for no effect and ±100 for the full control effect.

SMILES	HT1080 IDH1KD tx	HT1080NT lethal	IL-1B inflam inh	DT40 TDP1 CPT	ELG1 DNA repair	TDP1 cell noCPT
O=C(CC1CCCCC1)NCc1ccccc1Cl	-7%	1%	39	-8%	?	-23%
CCCCc1nnc(NC(=O)C(C)Sc2nc(O)c(Cc3ccccc3)c(=O)[nH]2)s1 (configuration not stated)	3%	1%	40	-2%	-7%	0%
C[C@@H]1CN([C@@H](C)CO)C(=O)c2cc(N(C)C)ccc2O[C@@H](C)CCCCO[C@@H]1CN(C)Cc1ccc2c(c1)OCO2	10%	12%	-26	16µM*	nt	16µM*
COc1ccc(-c2c(C#N)c(C)nc3c2C(=O)c2ccccc2-3)cc1	-3%	-2%	0	-17%	1%	-17%
CCOc1cc(-c2cc(-c3ccccc3)nc(N)c2C#N)ccc1O	-25%	-29%	?	23µM*	?	?
Cc1ccccc1Nc1nc(Cl)c(C=O)s1	-5%	1%	-19	-25%	-12%	-21%
CCS(=O)(=O)N1CCN(c2ccc(C(=O)NC34CC5CC(CC(C5)C3)C4)cc2[N+](=O)[O-])CC1	8%	6%	29	12µM*	23µM*	7.3µM*
Cc1c(CCOC(=O)CC23CC4CC(CC(C4)C2)C3)sc[n+]1CC(=O)c1ccccc1	?	-22%	?	21µM*	-25%	15µM*
CC(=O)Nc1ccc(SC[C@H](Cc2ccccc2)N2CC[C@@H](O)CCC2=O)cc1	8%	9%	-13	-22%	20%	-6%
Cc1cc(OC(=O)c2ccccc2F)c([N+](=O)[O-])c(=O)[nH]1	4%	5%	18	-6%	5%	4%
CC(C)(C)c1ccc(OCC(=O)N/N=C/c2ccsc2)cc1	3%	-2%	-17	-14%	17%	?
Cc1cccc(CNC(=O)c2cc3cc(S(=O)(=O)N4CCCCC4)ccc3n2C)c1	nt	nt	nt	?	nt	18µM*
CCN(C(=O)c1nn(-c2ccc(OC)cc2)c(=O)c2c1c1ccccc1n2C)c1ccc(OC)cc1	11%	2%	38	-2%	-4%	-25%
O=c1c(Br)c(Br)cnn1-c1ccccc1	4.1µM*	2.9µM*	-106*	4.1µM*	?	3.7µM*
Cc1cc2nc(-c3ccc(SCC(=O)N4CCc5ccccc54)nc3)[nH]c2cc1C	0%	-10%	109	9.2µM*	?	23µM*
COc1ccc(CN(C)C(=O)/C=C/c2ccc(S(=O)(=O)N3CCOCC3)cc2)cc1F	0%	2%	-14	16µM*	23µM*	21µM*
CN(C)c1ccc(NC(=O)c2ccc(COc3cccc(Cl)c3)o2)cc1	-11%	-14%	-14	21µM*	?	?
CCN(CC)c1ccc(/C=N/NC(=O)CCC(=O)NCc2ccccc2)c(O)c1	?	-28%	48	5.2µM*	0%	5.2µM*
O=S(=O)(c1ccc(Cl)cc1)c1nc(-c2ccccc2Br)oc1N1CCOCC1	nt	nt	nt	18µM*	nt	23µM*
Cc1cccc(C(=O)Nc2sc3c(c2C(=O)NC(C)C)CCCC3)c1	nt	nt	nt	?	nt	15µM*
Cc1cccc(NC(=O)C(C)Sc2nc3ccccc3c(=O)n2CCCN2CCOCC2)c1 (configuration not stated)	?	-11%[9.24 µM]	?	23µM*	-14%	-22%
